Results as given in the supplement of paper PMC13392028.
The full ranking holds about 4,100 sequences; the median of “RBNS R-value (6-mer enrichment in protein-bound RNA vs input library)” is about 0.99, and the highest 2% start at about 1.4. This excerpt belongs to a sample that is enriched for the highest values.

System: PfIESI-1 RRM domain (Plasmodium falciparum ortholog aa 875-1232, GST fusion)
Test: RBNS R-value (6-mer enrichment in protein-bound RNA vs input library) (ratio); higher = stronger binding preference; the methods of the paper give 50 / 100 / 500 nM protein instead
How it was run: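 GST-tagged RNA-recognition-motif regions of IESI-1 orthologues from three Plasmodium species were expressed in E. coli and purified. Protein was incubated at room temperature with a random 40-mer in vitro transcribed RNA library, captured on glutathione magnetic agarose beads and washed three times. Bound RNA and the input library were reverse transcribed and sequenced on a MiSeq. R-value is each 6-mer's enrichment in bound RNA over input, from the Burge lab pipeline, one replicate.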

Row | Sequence | RBNS R-value (protein concentration: 250 nM) | RBNS R-value (protein concentration: 500 nM) | RBNS R-value (protein concentration: 1000 nM)
1 | ACGAUG | 1.33 | 1.38 | 1.21
2 | UAGCUA | 0.902 | 0.926 | 0.903
3 | UACCCA | 1.07 | 1.01 | 1.01
4 | UGAAAA | 1.16 | 1.3 | 1.22
5 | UAUGAC | 0.947 | 0.945 | 0.924
6 | GGUGAG | 1.02 | 1.02 | 1.02
7 | GGCUGG | 1.06 | 1 | 1.08
8 | AUACUA | 0.816 | 0.825 | 0.779
9 | CCAAAU | 0.978 | 1.04 | 0.995
10 | CUGGGC | 1.06 | 0.987 | 1.04
11 | CAGUAA | 0.864 | 0.913 | 0.866
12 | GCCCGA | 1.52 | 1.34 | 1.36
13 | CUCACC | 1.06 | 0.994 | 1.04
14 | UAUGGG | 0.895 | 0.916 | 0.918
15 | AUAUAC | 0.837 | 0.813 | 0.766
16 | AAUGAU | 2.28 | 2.5 | 1.88
17 | UGAUGG | 2.48 | 2.56 | 1.9
18 | ACGAGU | 1.04 | 1.06 | 1.02
19 | UGAUAG | 1.87 | 2.08 | 1.65
20 | UGUCAG | 0.921 | 0.924 | 0.976
21 | ACUAGG | 0.943 | 0.956 | 0.957
22 | ACAUGA | 1.25 | 1.37 | 1.2
23 | UAAAUA | 0.769 | 0.893 | 0.797
24 | AUUUGA | 1.45 | 1.59 | 1.34

Row | Sequence | RBNS R-value (protein concentration: 250 nM) | RBNS R-value (protein concentration: 500 nM) | RBNS R-value (protein concentration: 1000 nM)
25 | AAUUUG | 1.08 | 1.18 | 1.11
26 | GUUGAC | 1.01 | 0.99 | 1.02
27 | UCGGCU | 0.925 | 0.885 | 0.937
28 | AUAAUG | 0.87 | 0.985 | 0.875
29 | GCACCU | 1.21 | 1.11 | 1.13
30 | CACCUG | 1.41 | 1.3 | 1.29
31 | UUAUUA | 0.766 | 0.749 | 0.734
32 | GACACG | 1.13 | 1.1 | 1.12
33 | GCCCCU | 1.04 | 0.964 | 1.02
34 | AAUUAG | 0.847 | 0.908 | 0.88
35 | AUUGAC | 1.12 | 1.14 | 1.08
36 | ACUGCC | 1 | 0.929 | 0.986
37 | AUUCGU | 0.903 | 0.913 | 0.916
38 | CCGGGA | 1.4 | 1.21 | 1.27
39 | AGAGUC | 1.01 | 1.03 | 1.05
40 | GAUAGU | 1.01 | 1.06 | 1
41 | GAUGGU | 1.18 | 1.23 | 1.13
42 | GCCAAA | 1.06 | 1.08 | 1.1
43 | AUGAAU | 1.08 | 1.18 | 1.04
44 | CCUCUA | 0.848 | 0.783 | 0.823
45 | UGUGAU | 1.55 | 1.73 | 1.39
46 | AAAGCU | 0.98 | 1.05 | 1.03
47 | UACCCG | 1.3 | 1.16 | 1.2
48 | CCACAA | 0.988 | 0.991 | 1

Row | Sequence | RBNS R-value (protein concentration: 250 nM) | RBNS R-value (protein concentration: 500 nM) | RBNS R-value (protein concentration: 1000 nM)
49 | CUCAGG | 1.03 | 1.04 | 1.09
50 | GAUGAA | 1.88 | 2 | 1.59
51 | UUGAUA | 1.72 | 1.92 | 1.6
52 | UAGAUG | 1.1 | 1.17 | 1.07
53 | GAUACG | 1.1 | 1.13 | 1.09
54 | CCGCCA | 1.08 | 0.99 | 1.06
55 | GGAUGC | 1.04 | 0.968 | 1.07
56 | GUCGAG | 0.954 | 0.931 | 0.991
57 | CCUGAC | 1.14 | 1.07 | 1.12
58 | AAUUCA | 0.972 | 1.06 | 0.981
59 | GAUUUA | 1.33 | 1.46 | 1.22
60 | UACCGA | 1.01 | 0.978 | 0.96
61 | UUAGAA | 0.943 | 1.05 | 0.999
62 | CAUAAU | 0.76 | 0.795 | 0.73
63 | AUGUAG | 0.952 | 1.04 | 0.956
64 | CGAUUG | 1.28 | 1.27 | 1.2
65 | UGAGUG | 1.07 | 1.11 | 1.06
66 | GCUGAG | 1.09 | 1.07 | 1.1
67 | CCCAGG | 1.27 | 1.21 | 1.27
68 | UCUGAA | 0.982 | 1.05 | 1.03
69 | UGAGAG | 1.18 | 1.16 | 1.19
70 | CGAGAA | 1.52 | 1.53 | 1.43
71 | CAUGAA | 0.967 | 1.05 | 1.01
72 | UAUAGC | 0.876 | 0.87 | 0.833

Row | Sequence | RBNS R-value (protein concentration: 250 nM) | RBNS R-value (protein concentration: 500 nM) | RBNS R-value (protein concentration: 1000 nM)
73 | GAAUUU | 1.14 | 1.19 | 1.13
74 | UAUUGA | 1.07 | 1.14 | 0.985
75 | UAACGC | 0.896 | 0.876 | 0.884
76 | GACACC | 1.56 | 1.32 | 1.35
77 | UCGAUA | 0.937 | 0.932 | 0.928
78 | UAAAAC | 0.916 | 1.05 | 0.979
79 | UGCAAG | 0.989 | 1.01 | 1.03
80 | CCUUGC | 1.16 | 1.03 | 1.09
81 | CUUGAU | 2.01 | 2.15 | 1.74
82 | ACUGAG | 1.08 | 1.13 | 1.11
83 | GAUUAC | 1.36 | 1.48 | 1.29
84 | CCUCCC | 1.06 | 0.981 | 1.04
85 | UCCUGU | 0.873 | 0.838 | 0.868
86 | GUAAUA | 0.77 | 0.864 | 0.803
87 | GCGGUA | 0.985 | 0.954 | 1
88 | GGUACC | 1.07 | 1 | 1.08
89 | CGGGGU | 1.06 | 1.04 | 1.07
90 | UUAUCG | 0.802 | 0.76 | 0.799
91 | GAUGCG | 1.41 | 1.42 | 1.31
92 | GCCUGG | 1.12 | 1.05 | 1.15
93 | UAAUGA | 1.05 | 1.2 | 1.03
94 | CUUGAC | 1.28 | 1.19 | 1.22
95 | GAGAAC | 1.24 | 1.31 | 1.27
96 | AAUGAA | 0.954 | 1.1 | 1.03

Row | Sequence | RBNS R-value (protein concentration: 250 nM) | RBNS R-value (protein concentration: 500 nM) | RBNS R-value (protein concentration: 1000 nM)
97 | CAGGCA | 1.07 | 1.06 | 1.07
98 | CAUUAG | 0.827 | 0.851 | 0.841
99 | AAAGGG | 1.07 | 1.12 | 1.12
100 | AGUAGA | 1.01 | 1.08 | 1.05
101 | UAUGUG | 0.854 | 0.869 | 0.848
102 | UCGGGG | 1.04 | 0.984 | 1.05
103 | AGAUGG | 1.12 | 1.14 | 1.14
104 | CCAUGA | 1.4 | 1.43 | 1.27
105 | CCCGAA | 1.44 | 1.33 | 1.35
106 | GUUGAG | 0.972 | 0.963 | 1
107 | CUUAUA | 0.758 | 0.723 | 0.711
108 | UCCCGA | 1.2 | 1.12 | 1.14
109 | UUUUUG | 1.18 | 1.26 | 1.16
110 | CUCUCU | 0.881 | 0.796 | 0.867
111 | UUCGCC | 1.06 | 0.992 | 1.03
112 | CAUGAU | 2.24 | 2.42 | 1.85
113 | GACCUC | 1.02 | 0.989 | 1.03
114 | UGCUAC | 0.931 | 0.87 | 0.895
115 | CGAUGA | 1.66 | 1.7 | 1.44
116 | GAAAAC | 1.2 | 1.32 | 1.24
117 | GUCAAG | 0.874 | 0.904 | 0.946
118 | UUGAUU | 2.69 | 2.96 | 2.18
119 | CUAGAG | 1.1 | 1.1 | 1.09
120 | GAUUGC | 1.7 | 1.68 | 1.42
